Measurements taken from the supplement of paper PMC13380429.
A number with no mark means an inactive call.

Test system: Vero E6 infected with SARS-CoV-2
Test: inhibition of SARS-CoV-2 cytopathic effect; higher = more antiviral protection, active = above 15
Conditions: 48 h

| Structure (SMILES) | inhibition of SARS-CoV-2 cytopathic effect (1 nM) [%] | inhibition of SARS-CoV-2 cytopathic effect (8.33 nM) [%] | inhibition of SARS-CoV-2 cytopathic effect (100 nM) [%] | inhibition of SARS-CoV-2 cytopathic effect (833.33 nM) [%] | inhibition of SARS-CoV-2 cytopathic effect (10000 nM) |
| --- | --- | --- | --- | --- | --- |
| CCN(CC)CCNC(=O)c1cc(S(C)(=O)=O)ccc1OC [tiapride] | 1.6 | -0.89 | -0.61 | 0.66 | 2.27% |
| C[N+]1(C)[C@@H]2CC[C@H]1C[C@@H](OC(=O)C(CO)c1ccccc1)C2 (stereo not given in full) [methylatropine-nitrate] | 1.74 | 2.06 | 2.14 | 4.12 | 3.88% |
| Nc1c(Br)cc(Br)cc1CN[C@H]1CC[C@H](O)CC1 [ambroxol] | -4.07 | -1 | -0.99 | 1.23 | -1.75% |
| NC(=O)CC[C@H](N)C(=O)O [L-glutamine] | 0.7 | 2.45 | 0.59 | 0.71 | -2.64% |
| Cc1ccc(-n2nc(C(C)(C)C)cc2NC(=O)Nc2ccc(OCCN3CCOCC3)c3ccccc23)cc1 [doramapimod] | -2.22 | 1.14 | -0.73 | 4.29 | 8.03% |
| CCN(c1cc(C#CCN2CCOCC2)cc(C(=O)NCc2c(C)cc(C)[nH]c2=O)c1C)[C@H]1CC[C@H](N(C)CCOC)CC1 | -1.56 | -1.99 | 3.36 | -2.9 | -5.69% |
| O=[N+]([O-])c1c(Nc2cc(F)cc(Cl)c2)ccc2nonc12 | 1.7 | 2.32 | 1.45 | -0.1 | 2.66% |
| CCCCCCCCCCCCOS(=O)(=O)O [dodecyl-sulfate] | -0.285 | 1.83 | 1.98 | 0.175 | 0.47% |
| O=C1NCCNC1c1cccs1 (stereo not given) [tenilsetam] | 3.34 | 0.52 | -1.98 | -2.12 | -1.68% |
| CC1OC2(CS1)CN1CCC2CC1 (stereo not given) [cevimeline] | -0.26 | -0.65 | -1.15 | -0.01 | -1.57% |
| c1cc(-c2cnn3cc(-c4ccc(N5CCNCC5)cc4)cnc23)c2cccnc2c1 | -0.58 | -1.57 | -4.29 | -2.22 | 6.47% |
| CC(=O)O[C@]1(C(C)=O)CC[C@H]2[C@@H]3CCC4=CC(=O)CC[C@]4(C)[C@H]3CC[C@@]21C [hydroxyprogesterone-acetate] | -3.23 | 0.18 | -2.75 | 0.45 | 10.9% |
| O=C(COc1ccc(Cl)cc1)N1CCN(Cc2ccc3c(c2)OCO3)CC1 [fipexide] | -0.21 | 0.95 | 1.92 | 1.62 | 0.49% |
| Fc1ccc(CNc2ncnc3ccc(F)cc23)cc1 [spautin-1] | -1.85 | -0.71 | -0.05 | -0.85 | -1.95% |
| CCN(CC)CCOC(=O)C(c1ccccc1)c1ccccc1 [adiphenine] | -1.11 | -0.19 | 2.09 | 1.64 | -0.25% |
| Nc1nc2c(cnn2CCc2ccccc2)c2nc(-c3ccco3)nn12 | 1.74 | 1.86 | -4.65 | -2.26 | -2.96% |
| CC(=O)[C@H]1CC[C@H]2[C@@H]3CC[C@H]4C[C@H](O)CC[C@]4(C)[C@H]3CC[C@]12C [allopregnanolone] | 0.625 | 0.465 | -0.195 | 0.8 | -0.82% |
| CC(=O)c1ccc(NS(C)(=O)=O)c(Oc2ccc(F)cc2F)c1 | 4.46 | 0.47 | 0.56 | 1.88 | 2.13% |
| O=C(c1ccccn1)c1cnn2c(-c3ccncc3)ccnc12 [ocinaplon] | 0.32 | -1.43 | -0.52 | -3.04 | -0.62% |
| O=C(Nc1ccc(S(=O)(=O)C(F)(F)F)cc1)C1=CCN(c2ncccc2C(F)(F)F)CC1 | 0.25 | -1.04 | -1.04 | -0.34 | -2.58% |

| Structure (SMILES) | inhibition of SARS-CoV-2 cytopathic effect (1 nM) [%] | inhibition of SARS-CoV-2 cytopathic effect (8.33 nM) [%] | inhibition of SARS-CoV-2 cytopathic effect (100 nM) [%] | inhibition of SARS-CoV-2 cytopathic effect (833.33 nM) [%] | inhibition of SARS-CoV-2 cytopathic effect (10000 nM) |
| --- | --- | --- | --- | --- | --- |
| COc1ccccc1OC(=O)C(C)c1ccc(CC(C)C)cc1 (stereo not given) [metoxibutropate] | -3.38 | -2.87 | -1.26 | -1.98 | -3.16% |
| Cc1c(-c2ccc(O)cc2)n(Cc2ccc(OCCN3CCCCCC3)cc2)c2ccc(O)cc12 [bazedoxifene] | -2 | -3.97 | -2.44 | -5.76 | 48.9% (active) |
| O=C(CC1NCCCC1O)Cn1cnc2cc(Br)c(Cl)cc2c1=O (stereo not given) [halofuginone] | -3.21 | -1.77 | -2.82 | 12.3 | -13.9% |
| CN(C(=O)Cc1ccc(Cl)c(Cl)c1)[C@H](CN1CCCC1)c1ccccc1 | 4.62 | 6.47 | 6.09 | -0.24 | 34.8% (active) |
| CC(=O)N[C@H](Cc1ccc2ccccc2c1)C(=O)N[C@H](Cc1ccc(Cl)cc1)C(=O)N[C@H](Cc1cccnc1)C(=O)N[C@@H](CO)C(=O)N[C@@H](Cc1ccc(NC(=O)[C@@H]2CC(=O)NC(=O)N2)cc1)C(=O)N[C@H](Cc1ccc(NC(N)=O)cc1)C(=O)N[C@@H](CC(C)C)C(=O)N[C@@H](CCCCNC(C)C)C(=O)N1CCC[C@H]1C(=O)N[C@H](C)C(N)=O [degarelix] | -0.25 | 1.93 | 3.06 | 1.45 | 2.25% |
| C[C@H](NC[C@H](O)CP(=O)(O)Cc1ccccc1)c1ccc(Cl)c(Cl)c1 | 2.41 | 3.89 | 1.35 | 1.79 | 4.47% |
| Cc1ccc2cc(-c3c(C)ccc(C(=O)c4c(-c5ccccc5)n(C)n(-c5ccccc5)c4=O)c3N)ccc2n1 | -0.74 | -0.19 | -0.14 | 2.1 | 43.4% (active) |
| NCCc1ccc(O)c(O)c1 [dopamine] | -0.56 | 0.74 | -0.35 | 0.38 | 0.14% |
| N[C@@H](CSC(c1ccccc1)(c1ccccc1)c1ccccc1)C(=O)O [S-trityl-L-cysteine] | -0.89 | -0.64 | -2.17 | -0.68 | -1.72% |
| CCCNC(C)C(=O)Nc1c(C)csc1C(=O)OC (stereo not given) [articaine] | -0.23 | 0.85 | 0.42 | 4.27 | -2.09% |
| O=C(NCCN1CCOCC1)c1ccc(Cl)cc1 [moclobemide] | 1.23 | 2.39 | 0.11 | -2.19 | -0.2% |
| N[C@H](C(=O)O)c1cc(O)no1 [ibotenic-acid] | 2.28 | 1.34 | 0.56 | -0.13 | -0.16% |
| CCC1(C)CC(=O)NC(=O)C1 [bemegride] | -1.73 | -2.18 | -2.05 | 1.29 | -2.8% |
| Cc1cc2cc3c(C)cc(=O)oc3c(C)c2o1 [trioxsalen] | 1.96 | 2.74 | 0.65 | 3.62 | -0.06% |
| NCC(CC(=O)O)c1ccc(Cl)cc1 (stereo not given) [baclofen] | -0.225 | -1.56 | -2.14 | 0.04 | -0.06% |
| Nc1nc2c(ncn2COC(CO)CO)c(=O)[nH]1 [ganciclovir] | 0.29 | 0.09 | 2.75 | -1.42 | -1.71% |
| c1cnc(NCc2ccc(CNc3ncccn3)cc2)nc1 | -2.38 | -1.7 | -0.65 | -1.46 | -0.62% |
| CCCCCCCCC(=O)N[C@H](CN1CCCC1)[C@H](O)c1ccc2c(c1)OCCO2 | 3.01 | 0.25 | 2.54 | 1.06 | 9.9% |
| NNC(=O)CSc1nc2scc(-c3ccccc3)c2c(=O)n1-c1ccccc1 | -1.69 | 1.94 | -0.83 | -2.58 | -1.58% |
| Clc1ccccc1C(c1ccccc1)(c1ccccc1)n1cccn1 | 2.55 | 1.8 | -0.74 | 1.1 | 0.33% |
